DRD3 agonist: qHTS of D3 Dopamine Receptor Agonist: qHTS | max activation, % | hit rate 0.58% among 410,000 | D3R DiscoveRx beta-arrestin cells, luminescence, 90 min | AID 652048, 2013 | D(3) dopamine receptor (Homo sapiens), P35462; in the data active = max activation above about 30%; also: 0% is about no effect
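Agonist mode: compounds and dopamine controls were applied to plated cells for 90 min at 37 degrees C after an overnight attachment at 1500 cells/well. Luminescent read-out followed 30 - 60 minutes at room temperature with DiscoveRx detection reagent.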
D1 antagonist: Antagonist of Human D 1 Dopamine Receptor: qHTS. hit rate 3.2% among 360,000. AID 504652, 2011. HEK293 TREx D1 cells, calcium flux, dopamine EC80; active compounds read low. activity change, negative = inhibition, % at 10 µM. D(1A) dopamine receptor (Homo sapiens), P21728; in the data active = activity change below about -30%; also: % is scaled to controls: 0 for no effect and ±100 for the full control effect
Target sequence (P21728 whole entry, looked up): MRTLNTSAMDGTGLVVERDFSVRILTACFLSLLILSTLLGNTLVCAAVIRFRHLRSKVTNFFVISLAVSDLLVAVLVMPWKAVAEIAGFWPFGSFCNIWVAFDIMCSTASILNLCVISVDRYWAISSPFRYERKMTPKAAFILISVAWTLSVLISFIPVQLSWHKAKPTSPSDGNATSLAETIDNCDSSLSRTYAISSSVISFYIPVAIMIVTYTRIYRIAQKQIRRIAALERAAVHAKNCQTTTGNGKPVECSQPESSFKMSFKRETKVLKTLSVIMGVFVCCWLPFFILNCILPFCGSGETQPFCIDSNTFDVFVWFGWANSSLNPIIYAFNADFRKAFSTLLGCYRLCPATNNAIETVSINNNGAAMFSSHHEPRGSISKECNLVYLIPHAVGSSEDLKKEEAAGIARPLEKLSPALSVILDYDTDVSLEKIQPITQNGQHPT
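Antagonism measured as reduced calcium response to an EC80 dopamine addition following 180 s compound pre-read; cells were inducible HEK293 Trex D1 plated overnight at 30 C, read kinetically at 1 cycle/sec.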
D3 antag: qHTS of D3 Dopamine Receptor Antagonist: qHTS. D3R cells, DiscoveRx beta-arrestin luminescence, antagonist mode; active compounds read low. hit rate 2.5% among 360,000. AID 652054, 2013. max response, negative = inhibition, %; in the data active = max response below about -50%; also: % is scaled to controls: 0 for no effect and ±100 for the full control effect
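Cells plated overnight at 1500 cells/well, then exposed to library compounds with dopamine controls for 90 minutes at 37 degrees C. DiscoveRx reagent added for 30–60 minutes at room temperature; luminescence read, quantitative HTS format.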
D1 potentiator: Potentiators of Human D1 Dopamine Receptor: qHTS; AID 504651, 2011; D(1A) dopamine receptor (Homo sapiens), P21728; potentiation, % at 10 µM; hit rate 0.036% among 360,000; HEK293 TREx D1 cells, calcium flux, dopamine EC20 potentiation; in the data active = potentiation above about 30%; also: 0% is about no effect
D1 ag: Allosteric Agonists of the Human D1 Dopamine Receptor: qHTS; activation, % at 2 µM; AID 504660, 2011; hit rate 1% among 360,000; HEK293 T-REx D1 cells, calcium flux, agonist mode; in the data active = activation above about 30%; also: 0% is about no effect
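Agonism was scored from calcium flux recorded over 180 s (1 read/s) after pintool compound addition, following a 10-cycle baseline. Cells were inducible force-coupled HEK293 TREx D1, plated overnight at 30 C and loaded with no-wash calcium dye.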
An asterisk follows results filed as active; · = not tested or not shown; ! = a repeat was not active. Compounds with a hit are over-represented: about 6.1% of the library has one in this group of screens.

SMILES	DRD3 agonist	D1 antagonist	D3 antag	D1 potentiator	D1 ag
C=C1C(=O)O[C@@H]2[C@H]1CC[C@H](C)[C@]1(O)CCC(=O)[C@@]21C	2	2	-3	-3	3
CCc1c(C)c2ccc(O)c(CN3CCN(c4ccccc4)CC3)c2oc1=O	-19	-2	·	0	4
Cc1nc2c(C(=O)NCCc3ccccc3)cnn2c(C)c1Cc1c(F)cccc1Cl	-21	5	·	-2	-3
O=C(CN1C(=O)COc2ccc(S(=O)(=O)N3CCCCCC3)cc21)Nc1cccc(Cl)c1	-10	-23	·	6	1
Cc1c(CC(=O)NCc2ccccc2Cl)c(=O)oc2cc(O)ccc12	2	6	·	2	3
CCOC(=O)N=S(N)(=O)c1ccccc1 (configuration not stated)	32*	-1	16	-3	1
O=C(COc1cccc(Cl)c1)NCC(c1cccs1)N1CCOCC1 (configuration not stated)	-4	-35*	0	-6	1
O=C(Nc1ccc(OCc2cc(=O)n3c4c(sc3n2)CCCC4)cc1)c1ccccc1	-2	9	·	2	0
CCCSc1nsc(NC(=O)C(c2ccccc2)c2ccccc2)n1	-9	-1	-71*	-6	0
CC(=O)Nc1cccc(C(=O)NCc2ccc3c(c2)CCN3C(=O)c2ccc(F)cc2)c1	8	-5	·	-1	0
CC(C)CN1C(=O)c2ccccc2C1(O)Cc1ccccc1 (configuration not stated)	1	-37*	3	-1	5
CCN(CC)Cc1cc(Nc2ccnc3cc(Cl)ccc23)ccc1O	0	-83*!	1	-3	2
Cc1cc(C)n2c(SCC(=O)NCc3ccco3)nnc2n1	2	-59*	13	0	0
CCC(=O)N1CCc2cc(S(=O)(=O)NC(C(=O)NCc3ccc(OC)cc3)C(C)C)ccc21 (configuration not stated)	-15	23	·	2	-1
O=C(NCc1ccccc1)c1[nH]c(C(F)(F)F)nc1-c1ccccc1	65*	·	-24	·	·
COc1ccccc1CC(=O)N(CCC1=CCCCC1)c1c(N)n(Cc2ccccc2)c(=O)[nH]c1=O	-15	-1	-83*	-1	24
Cc1ccccc1C(=O)Nc1ccc(C(=O)N2CCCC(O)c3cc(Cl)ccc32)c(C)c1 (configuration not stated)	3	·	·	·	·
CCOC(=O)c1ccc(NC(=O)C2CCCN(c3ncnc4onc(-c5ccc(F)cc5)c34)C2)cc1 (configuration not stated)	-6	-19	·	-3	1
CCN(c1ccccc1)S(=O)(=O)c1ccc(NC(=O)c2nc(SC)ncc2Cl)cc1	0	0	·	0	3
Nc1ccc(S(=O)(=O)NCc2ccccc2)cc1	-10	·	·	·	·
O=c1cc(CO)occ1O	13	·	·	·	·
Cc1ccc(CN(C)C(=O)c2cc(Br)c(Br)s2)o1	1	-35*	-10	-6	1
Cc1ccc(CNc2nc3c(S(=O)(=O)c4ccc(C)c(C)c4)nnn3c3ccc(Cl)cc23)cc1	4	-5	·	-3	2
Cc1cn2c(=O)cc(COc3cccc(NC(=O)c4cccc(F)c4)c3)nc2s1	5	-6	·	0	1
COc1cccc2c1cc1c(=O)n(CC(=O)N3CCN(c4cccc(C)c4)C(C)C3)nc(C)n12 (configuration not stated)	11	-7	·	-3	-1
SMILES	DRD3 agonist	D1 antagonist	D3 antag	D1 potentiator	D1 ag
Cc1ccc(NC(=O)c2cc3c(=O)[nH]c4ccccc4c3n2C)cc1F	-7	0	·	6	1
CCN1C(=O)c2ccccc2S(=O)c2ccc(C(=O)N3CCN(c4cccc(Cl)c4)CC3)cc21 (configuration not stated)	-2	10	·	0	2
COc1cc(C#Cc2ccc3cc(C(C)(C)O)oc(=O)c3c2)cc(OC)c1	31*	·	70	-4	4
CSc1cccc(CN2CCN(Cc3ccc(F)c(F)c3)C(CCO)C2)c1 (configuration not stated)	-11	2	-63*	-5	2
OCCN1CCN(c2nc(NCc3ccco3)c3ccccc3n2)CC1	-20	-5	-82*	-6	3
Cc1ccc(N2CCN(C(=O)Nc3cn(CC(C)C)c(=O)c4ccccc34)CC2)c(C)c1	-12	-5	·	-4	1
Cc1[nH]n(-c2ccccc2)c(=O)c1C=Nc1cccc2cccnc12	-20	4	-87*	-8	1
Nc1cc(OCC(F)(F)F)cc([N+](=O)[O-])c1	4	-15	4	-2	0
Cc1nnc(NCc2ccccc2)c2c1nnn2Cc1ccccc1Cl	6	-2	·	2	1
Cn1c(C(=O)NCc2ccccc2F)cc2cc(S(=O)(=O)N3CCCCC3)ccc21	-15	5	·	-4	6
O=C(Nc1ccncc1)c1ccc(-c2ccccc2)cc1	1	-39*	12	-13	18
CCOCCCNC(=O)C1CCN(c2nc3ccc(C)cc3[nH]2)CC1	1	-46*	·	4	0
Cc1ccc(NC(=O)C2CCN(S(=O)(=O)c3ccc(F)cc3)CC2)cc1	1	-11	5	-1	-1
CC1=C(C(=O)Nc2ccccc2)C(c2ccc(C(C)C)cc2)N2C(=O)CSC2=N1 (configuration not stated)	5	4	-51*	-1	1
CC(=O)OCC(=O)[C@@]1(O)[C@H](C)C[C@H]2[C@@H]3C[C@H](F)C4=CC(=O)C=C[C@]4(C)[C@H]3[C@@H](O)C[C@@]21C	2	·	·	·	·
Cc1cc(N2CCN(c3ccccc3)CC2)nc(NCc2ccccc2)n1	-7	-50*	0	-4	8
CCOC(=O)c1c(NC(=O)c2c(-c3ccccc3)noc2C)sc(C)c1-c1ccccc1	0	6	61	0	3
Cc1oc2cc(O)ccc2c(=O)c1Oc1ccc(F)cc1	2	7	2	-3	2
Clc1ccc(OCCCN2CCCCC2)c(Br)c1	-10	-62*	-68*	-18	14
O=C(O)c1cccc(NC(=O)C2CC(=O)N(Cc3ccccc3)C2)c1 (configuration not stated)	4	6	-51*	5	2
CCOC(=O)Cn1nc2oc(=O)c(CCN3CCN(c4ccccc4OC)CC3)c(C)c2c1C	-7	·	-108*	·	·
Oc1cccc(Nc2c3ccccc3nc3ccccc23)c1	0	-24	-27	-9	8
